HepG2 viability – qHTS for Inhibitors of TGF-b: Cytotox Counterscreen; HepG2 CAGA-GFP viability, ATP luminescence, 18 h; Potency, µM (highest dose often 46.1 µM), hits mostly cytotoxic; 410,000 tested, 0.76% active; AID 588856, 2011
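HepG2 CAGA-GFP cells (1000/well, DMEM with 1% FBS) received compound, then TGF-beta at 500 pg/mL final, and were incubated 18 hours at 37 degrees C. Viability was read by CellTiter-Glo luminescence. Media-only wells were set as complete cell-killing and DMSO as no toxicity.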
TDP1 block – qHTS Assay for Inhibitors of Tyrosyl-DNA Phosphodiesterase (TDP1) | Tyrosyl-DNA phosphodiesterase 1 (Homo sapiens), Q9NUW8 | recombinant TDP1, AlphaScreen DNA substrate cleavage | Potency, µM (top dose mostly 130 µM), actives largely listed as inhibitors | 350,000 tested, 0.28% active | AID 485290, 2010; note: nearly all actives have a fitted effect of over 40% in size
Target sequence (Q9NUW8 whole entry, looked up): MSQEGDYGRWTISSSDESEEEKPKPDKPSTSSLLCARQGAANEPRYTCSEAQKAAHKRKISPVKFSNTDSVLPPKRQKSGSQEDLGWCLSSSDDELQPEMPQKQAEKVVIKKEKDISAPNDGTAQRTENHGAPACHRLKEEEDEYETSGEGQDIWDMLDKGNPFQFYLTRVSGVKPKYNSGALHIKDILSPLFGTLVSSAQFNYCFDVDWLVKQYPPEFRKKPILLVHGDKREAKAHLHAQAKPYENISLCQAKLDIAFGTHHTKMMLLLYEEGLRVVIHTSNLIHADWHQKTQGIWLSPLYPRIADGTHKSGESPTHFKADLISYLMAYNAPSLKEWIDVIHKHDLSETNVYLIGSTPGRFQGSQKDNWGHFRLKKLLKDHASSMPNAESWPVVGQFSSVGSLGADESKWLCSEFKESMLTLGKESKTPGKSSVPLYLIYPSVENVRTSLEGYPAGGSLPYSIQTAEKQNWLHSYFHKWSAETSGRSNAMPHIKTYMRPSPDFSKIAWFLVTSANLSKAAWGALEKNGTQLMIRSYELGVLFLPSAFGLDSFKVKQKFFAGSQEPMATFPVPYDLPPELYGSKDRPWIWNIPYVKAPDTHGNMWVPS
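Compounds were preincubated with Tdp1 (1 nM final) for 15 min at room temperature before substrate (15 nM final) started a 5 min reaction; beads (10 ug/ml final) were then added for 10 min before AlphaScreen detection.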
TGFb SMAD3 inh – qHTS for Inhibitors of TGF-b. HepG2 CAGA-GFP TGF-b/SMAD3 reporter, GFP fluorescence, 18 h; TGF-beta stimulated, 500 pg/mL final. Potency, µM (top dose mostly 46.1 µM), actives largely listed as inhibitors. 410,000 tested, 1.2% active. AID 588855, 2011; note: nearly all actives have a fitted effect of over 65% in size
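Per well, imaged GFP fluorescence of HEPG2 CAGA-GFP cells gives the signal; cells get compound, then TGF-beta (500 pg/mL final), 18 h at 37 degrees C; %Activity versus -TGF-beta and +DMSO controls.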
DT40 TDP1 CPT – qHTS for Inhibitors of human tyrosyl-DNA phosphodiesterase 1 (TDP1): qHTS in cells in presence of CPT. chicken DT40 Tdp1-/-;hTDP1 cells + 20 nM CPT, ATP luminescence, 48 h. Potency, µM (top dose mostly 46.2 µM), most hits filed as inhibitors. 420,000 tested, 12% active. AID 686979, 2013; note: nearly all actives have a fitted effect of over 55% in size
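Chicken DT40 Tdp1-/- cells complemented with human TDP1, 400 cells/well, exposed to compounds plus 20 nM camptothecin for at least 48 h at 37 C; viability read as ATP content by CellTiter-Glo luminescence.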
IL1B secr inh – qHTS for Inhibitors of Inflammasome Signaling: IL-1-beta AlphaLISA Primary Screen. THP-1 LPS/ATP IL-1B secretion, AlphaLISA, 16 h; active compounds read low. activity change, % at 57.5 µM. 360,000 tested, 4.7% active. AID 743279, 2014; in the data active = activity change below about -50%; inconclusive = mostly about -30% to -49%
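THP-1 cells pretreated 1 hr with compounds (up to 57.5 uM final), then stimulated with LPS (250 ng/mL final) plus ATP (1.25 mM final); secreted IL-1B measured by AlphaLISA after 16 hr, decreased signal indicating inhibition.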
DT40 TDP1 no CPT – qHTS for Inhibitors of human tyrosyl-DNA phosphodiesterase 1 (TDP1): qHTS in cells in absence of CPT; DT40 Tdp1-/- hTDP1 cells, no CPT, ATP luminescence, 48 h; Potency, µM (top dose mostly 46.2 µM), actives largely listed as inhibitors; 420,000 tested, 15% active; note: nearly all actives have a fitted effect of over 55% in size
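Readout: luminescence from CellTiter-Glo after 30 min in the dark at RT. Cells: DT40 Tdp1-/- with stable hTDP1, 400/well. Exposure: compounds alone, ≥48 hr, 37 °C.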
Numbers stand for hits; . = inactive; ? = inconclusive; / = no result given. Compounds with a hit are over-represented: about 19% of the library has one in this group of screens. Unless noted, calls come from the whole dose curve; as a rule, active = well fitted curve in the direction sought with a large enough effect; inconclusive = small, poorly fitted or top-dose-only effect, or another doubt; inactive = no such curve, though single readings can be large; an effect the other way counts as inactive or inconclusive.

SMILES	HepG2 viability	TDP1 block	TGFb SMAD3 inh	DT40 TDP1 CPT	IL1B secr inh	DT40 TDP1 no CPT
OCc1cccc(-c2cnc3c(Nc4cccc(OC(F)(F)C(F)F)c4)nccn23)c1	.	/	?	?	.	16.4µM
COC(=O)c1ccc(CSc2nc3c([nH]c4ccccc43)c(=O)n2-c2cc(C)cc(C)c2)o1	.	.	.	?	/	?
CSc1cc2c(s1)c1cnn(Cc3ccccc3F)c(=O)c1n2C	/	.	/	/	/	/
CSCCC(NS(=O)(=O)c1cccc(C(F)(F)F)c1)C(=O)N1CCN(C(=O)c2ccco2)CC1 (stereo not given)	.	/	.	.	.	.
CCOC(=O)c1c(CSc2ccc(C)cc2)n(C)c2cc(Br)c(O)c(CN(C)C)c12	.	/	?	?	.	8.2µM
O=C(/C=C/c1ccccc1Cl)c1ccc[nH]1	.	.	?	?	?	?
COc1ccccc1C(CNC(=O)CNC(=O)c1ccc(C)c(C)c1)N1CCCC1 (stereo not given)	.	.	.	.	.	.
CN1c2ccccc2C(C)(C)[C@]12C=Cc1cc(O)ccc1O2	.	.	18µM	2.6µM	.	7.3µM
CSc1cccc(NC(=O)c2ccc3c(c2)CCCN3S(C)(=O)=O)c1	.	.	.	16µM	/	?
CCC(=O)N1CCN(c2ccc(NC(=O)COc3cccc(C)c3C)cc2)CC1	.	.	.	?	.	18µM
Cc1ccc(CNC(=O)CN2C(=O)c3ccccc3S2(=O)=O)cc1	.	.	.	.	.	.
CN1CCN(c2ccc([N+](=O)[O-])cc2C(=O)c2ccc(Br)cc2)CC1	.	.	.	2.3µM	.	5.2µM
COC(=O)c1scc(C#N)c1N/N=C(\C#N)S(=O)(=O)c1ccc(Cl)cc1	.	/	.	4.1µM	.	4.6µM
C/C(=N\NC(=O)c1cc(C)nc2ccccc12)c1ccc([N+](=O)[O-])cc1	.	.	.	.	.	.
COc1ccc(-c2nc3c4ccccc4ccn3c2CC2CCCCC2)cc1OC	.	/	.	?	.	23µM
Cc1cccc(/C=N/NC(=O)c2cc(Br)ccc2OCc2ccccc2)n1	.	/	?	?	.	23.1µM
O=C1CSC2(CCN(CCCN3c4ccccc4Sc4ccc(Cl)cc43)CC2)N1	/	.	/	24µM	/	9.4µM
CC(C)c1ccc(NC(=O)c2cc(-c3cc(F)ccc3OCC3CCCO3)n[nH]2)cc1 (stereo not given)	.	/	.	?	.	?
Cc1cccc(-n2cnc3cc(C(=O)NCC4CCCO4)ccc32)c1 (stereo not given)	.	/	.	9.2µM	?	7.3µM
CC(C)Oc1ccc(S(=O)(=O)N2CCOCC2)cc1NC(=O)CCCSc1ccccc1	.	.	.	?	.	?
CCc1nc2ccc(C(=O)Nc3ccc(OC)c(OC)c3)cn2c1N(C)CCC(C)C	20µM	/	14µM	?	?	?
